Out of some 310,000 compounds screened, about 11,000 (3.5%) were called active. Another 8% or so got no clear call; they are omitted. The sample as a whole holds a higher share of actives than the screen did. A number with no mark means an inactive call. Calls follow the shape of the dose curve; as a rule, active = well fitted inhibition curve with a large enough effect; inconclusive = small, poorly fitted or top-dose-only effect, or effect the other way; inactive = flat fitted curve, though single readings scatter.
Assay: VP16 counterscreen qHTS for inhibitors of ROR gamma transcriptional activity;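 also: Gal4-VP16 expression switched on by copper sulfate through the metallothionein promoter; nearly all actives have a fitted effect of over 50% in size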
Conditions: Drosophila S2 Gal4-VP16 UAS-luciferase, luminescence, 20 h; series mostly up to 53.6 µM; activity, negative = inhibition: at the top concentration
% is scaled to controls: 0 for no effect and ±100 for the full control effect; potency is read from the fitted curve at half-maximal effect.

Structure (SMILES)	activity, negative = inhibition	Potency
CS(=O)(=O)N(CC(=O)N1CCOCC1)c1cccc(Cl)c1Cl	0.519%	
CSc1ncc(C(=O)NCCCc2ccccc2)c(C)n1	21.5%	
Cc1ccc2c(c1)N(CC(=O)N1CCOCC1)C(=O)CO2	-15.3%	
COc1ccc(Cc2nnc(NC(=O)c3ccc(OC)cc3OC)s2)cc1	25.6%	
Nc1c(C(=O)NCc2ccccc2)nnn1Cc1cccc(Cl)c1	7.37%	
CCCc1nc(SCC(=O)N2CCCC2)c2c(=O)n(C)c(=O)n(C)c2n1	7.13%	
Nc1nonc1-n1nnc(C(=O)N/N=C/c2cc(Br)ccc2O)c1CSC1=NCCS1		4.47 µM (active)
COC(=O)c1ccc(C(=O)NC2CC(C)(C)Cc3c2cnn3-c2ccc(F)cc2)nc1 (configuration not stated)	-7.58%	
COC(=O)c1ccc(OC(=O)c2cnccn2)cc1	-0.541%	
COc1ccccc1OCC(=O)Nc1c2c(nn1-c1ccc(F)cc1)CS(=O)(=O)C2	-19.6%	
COc1ccc(-c2nc(-c3ccccc3)no2)c(OC)c1		4.47 µM (active)
CC(C)c1nc(SCC(=O)Nc2cccc(C(=O)O)c2)c2c3c(sc2n1)CCCC3	13%	
COc1cccc(C(=O)NNC(=O)c2cccc(F)c2)c1	16.3%	
Cc1ccc(/C=N/NC(=O)CNC(=O)COc2ccccc2)o1	2.06%	
COc1ccc(S(=O)(=O)Nc2ccc3oc(C)c(C(C)=O)c3c2)cc1		11.2 µM (active)
Cc1ccc(C)c(-n2c(SCC(=O)O)nc3sc4c(c3c2=O)CCCC4)c1	-15.4%	
COc1cc(Nc2nc3ccc(Cl)cc3n3cnnc23)cc(OC)c1OC	-7.36%	
CCOC(=O)[C@H]1[C@H]2COc3cc(OC)ccc3[C@@H]2N2C(=O)N(c3ccc(Br)cc3)C(=O)[C@@]12C	3.39%	
Cc1c2c(nc3ccccc13)-c1cccc(=O)n1C2		8.91 µM (active)
Cc1nc(NC(=O)c2ccc3c(c2)OCCO3)ccc1Br	-6.43%	
Cc1ccc(N=Nc2c(C)[nH]n(-c3ccccc3)c2=O)cc1	5.41%	
Cc1ccc(OCC(=O)NC(C)c2ccccc2)cc1C (configuration not stated)	9.83%	
CCCCCNC(=O)Cc1ccc(OC)cc1	13.1%	
CC(C)CC(=O)c1c[nH]c(C(=O)NCc2ccccc2)c1	-0.114%	
COCCNC(=O)COc1ccc(N(C)S(=O)(=O)c2ccc3ccccc3c2)cc1	-5.22%	
O=C(NCCc1c[nH]c2ccccc12)c1cccc(Br)c1	2.54%	

Structure (SMILES)	activity, negative = inhibition	Potency
Fc1ccc(Br)cc1/C=N/n1cnnc1	-6.06%	
COc1ccc(NC(=O)C2COc3ccccc3O2)cc1 (configuration not stated)	-10.7%	
CS(=O)(=O)Nc1cccc(C2=NN(C(=O)c3cccc(F)c3)C(c3cccs3)C2)c1 (configuration not stated)	8.13%	
Cc1ccc(Nc2nc(-c3sc(NC(=O)c4ccccc4)nc3C)cs2)cc1	-2.11%	
COc1cccc(NC(=O)c2ccc(S(=O)(=O)N(C)C)cc2)c1	24.2%	
CC(CC(=O)N1CCN(c2ccccc2)CC1)c1ccccc1 (configuration not stated)	-3.11%	
Cc1cc2c(c(=O)n1Cc1ccccc1)C1O[C@](CCCCN3C(=O)c4ccccc4C3=O)(Cc3ccccc31)O2	-4.77% [at 10 µM]	
Cc1ccc(NC(=O)C(C)c2cccc(C(=O)c3ccccc3)c2)cc1 (configuration not stated)		7.08 µM (active)
Cc1cc(C)nc(N/N=C/c2ccncc2)n1	-5.52%	
CC(C)CCN(C(=O)c1csnn1)C(C(=O)NC1CCCC1)c1ccccc1 (configuration not stated)	1.57%	
O=C(c1cc(C(=O)N2CCN(c3ccc(F)cc3)CC2)cc([N+](=O)[O-])c1)N1CCN(c2ccc(F)cc2)CC1	-15.2%	
COc1cc(NS(=O)(=O)c2ccc(N=Cc3c(C)[nH]n(-c4ccccc4)c3=O)cc2)nc(OC)n1	-3.08%	
CC(C)(C)c1cc(C(=O)N/N=C/c2ccc([N+](=O)[O-])s2)n[nH]1		12.6 µM (active)
Cc1cc(F)ccc1NC(=S)NCCc1ccccc1		5.62 µM (active)
COc1ccc(CC(=O)N[C@@H](CCSC)c2nc3ccccc3[nH]2)cc1	-4.35%	
CC(=O)Nc1ccc(S(=O)(=O)N2CCC(C(=O)NC3CC3)CC2)cc1	-7.7%	
Cc1ccc(S(=O)(=O)N2CCN=C2SCc2c(F)cccc2Cl)cc1	3.35%	
CCc1c(C)nc(SCC(=O)NC2CCCC2)[nH]c1=O	7.14%	
CCn1c2ccccc2c2cc(NC(=O)CNC)ccc21	1.69%	
Cc1ccc(NC(=O)c2cc(-c3ccccc3O)n[nH]2)cc1C	-8.32%	
CC(C)c1ccc(C(=O)OC2CCOC2=O)cc1 (configuration not stated)	13.4%	
S=C(NNC(=S)NC1CC2C=CC1C2)NC1CC2C=CC1C2 (configuration not stated)	4.85%	
COC(=O)Cc1ccc(Oc2ncc(C(F)(F)F)cc2Cl)cc1	5.94%	
Cc1cccc(N2CCN(C(=O)c3cccc(N4C(=O)C5C6C=CC(C6)C5C4=O)c3)CC2)c1C (configuration not stated)	-18.4%	
Cc1nc2nc(SCC(=O)Nc3cccc(F)c3)[nH]c2cc1Br	-23.5%	
COc1ccc(C(CCN2CCOCC2)c2c(OC)cc(OC)c3c2OC(=O)CC3c2ccc(OC)cc2)cc1 (configuration not stated)	-26.9%	

Structure (SMILES)	activity, negative = inhibition	Potency
COc1cccc(/C=C2\Sc3ccc(C(=O)NCC4CCCO4)cc3N(C)C2=O)c1 (configuration not stated)	6.5%	
O=C(Nc1cccc(-c2nc3ccccc3[nH]2)c1)c1ccc(C(=O)Nc2cccc(-c3nc4ccccc4[nH]3)c2)cc1		2.82 µM (active)
CCCCn1c(=S)[nH]c2ncccc2c1=O		3.55 µM (active)
O=C(c1ccc(Cl)cc1)N1N=C(c2ccccn2)CC1(O)C(F)(F)F (configuration not stated)		4.47 µM (active)
COc1ccc(CN2C3CCCC2CC(NC(=O)c2cccc(F)c2)C3)cc1 (configuration not stated)	4.69%	
COc1ccc(C(=O)Nc2cccnc2)cc1C(=O)Nc1cccnc1	-9.29%	
O=C(CCNS(=O)(=O)c1cccs1)N1CCN(c2ccc(F)cc2)CC1	-10.3%	
COc1cccc(NC(=O)CC2C(=O)NCCN2C(=S)Nc2ccc(F)cc2)c1 (configuration not stated)	1.84%	
COc1ccccc1N(C)C(=O)c1cc(S(=O)(=O)N2CCc3ccccc32)cn1C	3.02%	
CCOC(=O)c1[nH]cnc1C(=O)Nc1ccccc1C	-6.62%	
CCOC(=O)C1CCN(C(=O)Cn2nc(C)c3c(C)n(-c4ccccc4)nc3c2=O)CC1	-3.98%	
CC1CCN(CC(=O)Nc2nccs2)CC1	-5.42%	
Cc1onc(-c2ccccc2)c1C(=O)N1CCN(S(=O)(=O)c2ccccc2C(F)(F)F)CC1	1.76%	
CN(C(=O)c1ccccc1)c1nccnc1C#N	6.12%	
Cc1csc(-c2coc3cc(O[C@@H]4O[C@H](CO)[C@@H](O)[C@@H](O)[C@H]4O)ccc3c2=O)n1		15.8 µM (active)
COc1ccc(NS(=O)(=O)c2ccc(Oc3c(C#N)cccc3C#N)cc2)cc1		3.98 µM (active)
CCN1C(=S)N[C@@H](c2cccc(C(F)(F)F)c2)C(C(=O)OC)=C1C	-28.2%	
N#C[C@]1(S(=O)(=O)c2ccccc2)C[C@@H]2ON=C(c3cccc(Br)c3)[C@@H]2C1		11.2 µM (active)
COC(=O)C1CCN(C(=O)c2ccc3oc(Cc4ccc(Cl)cc4)nc3c2)CC1	6.36%	
CCc1ccc(-c2nc(SCC(=O)NC3CCCC3)n[nH]2)cc1		14.1 µM (active)
CCCc1nc2sc3c(c2c(=O)n1NC(=O)CCCl)CCCC3	10.2%	
CC(=O)[C@@]12O[C@@H]1C[C@H]1[C@@H]3CC[C@H]4C[C@@H](O)CC[C@]4(C)[C@H]3CC[C@@]12C	-3.05%	
CCCc1nnc(SCC(=O)Nc2ccc(C(=O)OCC)cc2)o1	-11.9%	
Cc1ccnc(NS(=O)(=O)c2ccc(NC(=O)c3oc4ccc(F)cc4c3C)cc2)n1	-12.4%	
COc1ccc(-c2nc3c(s2)CCc2onc(-c4ccc(OC)cc4)c2-3)cc1	2.49%	
CCCCNC(=O)C(=O)c1ccccc1NC(C)=O	-3.25%	

Structure (SMILES)	activity, negative = inhibition	Potency
COc1ccc(NC(=O)CSc2nncc(=O)n2N)cc1OC	-8.72%	
COc1cc(SC#N)ccc1N=Cc1c(C)[nH]n(-c2ccc(C)cc2)c1=O		5.62 µM (active)
O=C(c1ccc(Oc2ccc(Cl)cc2)c([N+](=O)[O-])c1)N1CCCC1	-9.29%	
COc1ccc(/C=C2\SC(=S)N(CCC(=O)Nc3cccc(C(=O)O)c3)C2=O)cc1OC	-1.72%	
CCCCCN(C(=O)CCC(=O)OCC(=O)NCc1ccc(OC)cc1)c1c(N)n(CCCC)c(=O)[nH]c1=O	-1.25%	
COc1ccc(CCn2c(-c3ccco3)nc3nc4ccccc4nc32)cc1OC	0.686%	
Cc1ccc(Nc2nc(N)nc(CSc3nnc(C)s3)n2)cc1	5.43%	
CCOC(=O)c1c(-c2ccccc2)oc2ccc(OCC(N)=O)cc12	-2.89%	
C=CCn1c(-c2ccc3[nH]c(C)c(C)c3c2)n[nH]c1=S		12.6 µM (active)
Cc1nc(=O)c(-c2ccccc2)c(C)n1-c1ccc(Br)cc1	-1.26%	
Cn1c(Cn2nnc3ccccc32)nnc1SCC(=O)c1ccccc1F		7.08 µM (active)
COc1ccc(CC(=O)N2N=C(C)CC2(O)C(F)(F)F)cc1 (configuration not stated)		8.91 µM (active)
CC(C)(C)OC(=O)NNc1c2ccccc2nc2ccccc12	-22.6%	
S=C1SCN(CCN2CCOCC2)CN1Cc1ccccc1		inactive
CCNc1ncc2ncc(=O)n(Cc3cccc(OC)c3)c2n1		11.2 µM (active)
COc1cccc(N2CC(C(=O)Nc3c(C)cccc3C)CC2=O)c1 (configuration not stated)	0.144%	
COc1ccc(OC)c(C(=O)CSc2nnc(-c3cccs3)o2)c1		15.8 µM (active)
COc1ccc(CNC(=O)CN(C(=O)c2csnn2)c2cnc3ccccc3c2)cc1	-5.34%	
COCCCNC(=O)Cc1ccc(-n2c(C)nc3cccnc32)cc1	-6.65%	
O=C(C1CC(=O)N(C2CCCCC2)C1)N1CCN(c2ccccc2)CC1 (configuration not stated)	5.4%	
Cc1ccc(S(=O)(=O)c2ccc(Oc3ccccc3)cc2)cc1	-26.4%	
COc1cc(SC)ccc1C(=O)NCCOc1ccccc1Cl	4.25%	
O=C(N/C(=C/c1ccc(Cl)cc1)C(=O)N1CCCCC1)c1ccco1	-4.41%	
O=C(N/N=C/c1cccc(Br)c1)c1ccc(N2CCCC2=O)cc1	3.2%	

Reference: PubChem BioAssay AID2546 (National Center for Advancing Translational Sciences (NCATS), 2010)
